Sequences and labels used below:
B1: ENSMUSG00000029636.202|Wasf3|244:248 (ssRNA)
RNA: GGGAGUUCUACAGUCCGACGAUCGCUUCGAUAUCCGCAUGCUAACCAAAUGGCGAUUCCAUAGUCCUGGCUGAGGCAGGGGCUCAAAGUCCAGUGUCUGCUUUGCAAUUCUGGAAGGACAGCUGCUUAUUUAAAUAAGUCUGUGAUAUCCGCAGGCUUGGGUUACAGGGAGGACCUUGCAGAGGGACCAGGACACUGCCUUCCCUUAGGUGCAUUAUUUACGUGGCCUGCAGCUCUUAAUAUCUCUCACUGUUUAUGAAAAGAAAGAUUCAGAUCCGGGGUGACAUACACACAGUUGACAGGGCUCUUGCGGUCGCACUAGUGUGGAAUUCUCGGGUGUCAAGG
B2: ENSMUSG00000061578.835|Ksr2|29:33;71:75;146:150 (ssRNA)
RNA: GGGAGUUCUACAGUCCGACGAUCGCUUCGAUAUCCGCAUGCUAAAGGGCUCAGUCCAUAGCUGCCUGACUCACACAUUCUAGGCCUUUCUUGAGGCAAGUGUUCAUCAUGAUACACACAGGGUGAGGAGGAGUUUCUUCAUGGCAAACAGGAAGCAAAGAGCAAUACAGGAAAAGGUCAGGGGUGAGAACACACAUUGCCACUUCCUCCAGCUAGGACCUUUGAGCAUCACAUUGUGAAGCCAUCCAGGGACUUGGGGGUUAGGUCAGAGGUAUCAAUACAUCUCCGGAAACAUCGUCACAGACUCUUGCGGUCGCACUAGUGUGGAAUUCUCGGGUGUCAAGG
B3: ENSMUSG00000004113.468|Cacna1b (ssRNA)
RNA: GGGAGUUCUACAGUCCGACGAUCGCUUCGAUAUCCGCAUGCUAGCAAAAAUUUAUAUUUAACAGUGUUGAGAGAGAGAGAGAGAGAGCGAGAGAGAGAGAGAUCCAGUCAUGCAACACAAAUGGGAUCUACUUUUAAACAACAGUCCUUUGACUAGUUUGCUGCCUGAAUAAUAUUUACAAACUAAACUUUGGAUUCUGCUCUUGUUUCUACAAUGAUUUUUUGUAUAAAGCAAAGUCCUUGGAUUAAAUAAAAACAACCCAAAAAAAAAAUCAAAAUCAAAACCCAGGAUGCAACUGGGUGACUCUUGCGGUCGCACUAGUGUGGAAUUCUCGGGUGUCAAGG
B4: ENSMUSG00000058297.109|Spock2|57:62 (ssRNA)
RNA: GGGAGUUCUACAGUCCGACGAUCGCUUCGAUAUCCGCAUGCUAUGUACACACAGCAAGGCUUACUAUCCGUCUCCUGACAUCCGAAGAGCUCGUCGCAGCACACACUAAUGGCCCUUGGGCUGCACGUGGUUAAGCAUAGCUGUCUCUGUGGCCCAACACAAAGAGGUAAACUUACUUAAAACACAGGGGUUUUGUUGCUGUUUGUUUUUUGUUAGUUUGUUUGUUGAUAAUUGGAUUGAGGAGUUAAUCCUCUGUCACAAUGUCAAAAGCAUGGACAUCCCUGAUAGAUUAUCUCUCAACCUCUCUUGCGGUCGCACUAGUGUGGAAUUCUCGGGUGUCAAGG
B5: ENSMUSG00000028439.270|Fam219a|220:224 (ssRNA)
RNA: GGGAGUUCUACAGUCCGACGAUCGCUUCGAUAUCCGCAUGCUAAGCUGAGGCUGUAGCUCAGUGAGAUGGUGGCUCUCCCAUGGCUGAAGACAAGUGCAAGCAGAGAGAGCCUCAGGCUGCUGGGCCUCGGACCCACGAGCCUCCUCUCACUGAGCCAGUGCGGCCAGAGUGUCUCUCCUUCAGGCGCCCCACAUGCCAGCAUUUCCACCCUCUGGAUUCUCCUCACAUGUCACUCUCCAGGUGCCGGGGCCUAGAGUGGGCCACACAGAAGGAGGAGUGGGGCUGUUGGCUUAGGAAGGGAACUCUUGCGGUCGCACUAGUGUGGAAUUCUCGGGUGUCAAGG
B6: ENSMUSG00000061578.426|Ksr2 (ssRNA)
RNA: GGGAGUUCUACAGUCCGACGAUCGCUUCGAUAUCCGCAUGCUAGACCACUGACCCGUCCAGACCCUCGCUUCUUACAAUGCCUCUUCUUCUGCCAGACCAGCCACCUGCCCCACUAACACCAAAUGGCUUCUGUCCCUGCUUCACGUUGCAAAUCCUUCAAGACAGAAGUUUCAGAGGGGAUAGUUCCUUCUAACCUUGUACUGGGACAUCAUCUAUGUCCCCAUCCCCAGAGCUGAAUUAGAGACACCAAGUAGCCUCUUGGGUUGUUUUGUGGGGUGUUCCCCUUGCUGGUCAAAGGAGUGCUCUUGCGGUCGCACUAGUGUGGAAUUCUCGGGUGUCAAGG
B7: ENSMUSG00000058297.310|Spock2 (ssRNA)
RNA: GGGAGUUCUACAGUCCGACGAUCGCUUCGAUAUCCGCAUGCUAGCAGCUAGCUACUGGGGACCUUGUGCUGAGGCUUCCAGGACAAAGCCCCAGUCUGGCUCUCCCCCAGCCUCUCAGGGGCACUGGCUGGUCACAUCCACUGAGUAUUGAUCGGUUGGACUUUAGGGAAGAGCCUCCUCCUUCCCAUUCCUUUCUGCCACCCUGGAAUGGCCACCUUAAUCGUCAUCUCCUCGGGGGGAAUACGGAAAUGUCACCAAGCUCCAUAAAGUGCUUCUCAUUCCACGACACAGUUCUGACUCUCCCUCUUGCGGUCGCACUAGUGUGGAAUUCUCGGGUGUCAAGG
B8: ENSMUSG00000090935.19|Synj2bp (ssRNA)
RNA: GGGAGUUCUACAGUCCGACGAUCGCUUCGAUAUCCGCAUGCUAAUUAUUUAGUCACGGAGGAAGAGAUCAACCUGACGAGAGGACCUUCGGGUAAAUGGCCAAGAUCUGAAGAACCUGCUGCACCAAGAUGCUGUAGACCUCUUCCGUAAUGCGGGAUGUGCUGUGUCCCUGAGAGUACAGCACAGGUUACCAGUGCAGAAUGGACCUAUAGUACAUCGAGGUGAAGGAGAGCCAAGUGGAGUUCCUGUAGCUAUGGUGCUGCUACCAGUGUUUGCCCUCACCAUGGUAGCAGUUUGGGCCUUCUCUUGCGGUCGCACUAGUGUGGAAUUCUCGGGUGUCAAGG
B9: ENSMUSG00000061578.1360|Ksr2|254:258 (ssRNA)
RNA: GGGAGUUCUACAGUCCGACGAUCGCUUCGAUAUCCGCAUGCUAAGGCAAGCAACCUUGCCAAGGCAGGCCAGACAGGACAGCCCAGCUUCCCACUCCAGACAUGUUGUUCUUACAUCUCUGACCCAGUGAUCUUUCUAGGGGUCUGUCACAUGUCCCAACAGGUGGACAGCUCUCCAAGUCACCAACCUGAGGAAAAUAUCCCUCCUUGUAAAAAGGCUUUCUCUUUGUAAAUGAUUCUGUUGCCUUUUUCUAAACACAAAGUAUAUAUACCUAUAAAUGCUAUAUAUAUUAUAUAACACAAUCUCUUGCGGUCGCACUAGUGUGGAAUUCUCGGGUGUCAAGG
B10: ENSMUSG00000029636.126|Wasf3 (ssRNA)
RNA: GGGAGUUCUACAGUCCGACGAUCGCUUCGAUAUCCGCAUGCUAUCACUUUCAUGGCUAGCCCUGAUAGCGUUGGGCACCAGUUAGCCAGGCCAUGUUCAAGCUGCCUAGAGUCUGCAGAGCUUGCAUGGCAGAGCGGCCGCAUCUGGUUCCCUCCUACUCCACCCAGUGGAAAAGAGACCUCCACGUUUUAUUUUCUGGGAUCCCUGCUCCUCUGUUCACCAGGGAGUGAGCACAGGUCAGCACCUCACCCCCCUUGCUCUGAAUCAUGGAAGCUUGGCUUUAGCUGAGAGAUGCCACCAGCUCUCUUGCGGUCGCACUAGUGUGGAAUUCUCGGGUGUCAAGG
B11: ENSMUSG00000038916.65|Soga3 (ssRNA)
RNA: GGGAGUUCUACAGUCCGACGAUCGCUUCGAUAUCCGCAUGCUAACCUUUCUUUGUUUUGCACUCUUGAGUCAUAGUUGACUGGCUGACUGUGAAAAAUGGACAAAGUCUCAUAAUUAUUCUGUAGGAAUUGAGUAUUAUUUUACACCUGGAAAAUUUCAGCUGGUUGCAUUUUCAAAUUCAUGUAGAGGCAUUAAUUAUAAGUCAAUGUAGAUGAUUUAUAAAUUAUCUCUGUUAUAAAUUAUGUAGAUUUGUAAGCAUGCUGUUACUCAUGUUAGACAAAAAGGAAAACAUCAAUGUCUAAUCUCUUGCGGUCGCACUAGUGUGGAAUUCUCGGGUGUCAAGG
B12: ENSMUSG00000061578.1302|Ksr2 (ssRNA)
RNA: GGGAGUUCUACAGUCCGACGAUCGCUUCGAUAUCCGCAUGCUAGGGAUUGGCUGUAGUUAAUUAAAAGCACCUGUCUCUGUCAUCUCUGCACCCAACUGAAUCUCCCACCCUCAAGUGUACCUCUCAGGAUAUCCCCAGGCACACGAAGAUGGAAUGGAAAGCCAGUGGGUAUCUCCCACCCACUUAGAUGCUGAUGGCCUGGGACUAUAAACAGGGACAGUUGGGUCUCCUAAGGAAUAGCUUCCAGGUCCAGGAUGCUGGCAUCUCCCAGAGAGAACUCCAUCCCCUGACCACCAAGGCCUCUCUUGCGGUCGCACUAGUGUGGAAUUCUCGGGUGUCAAGG
B13: ENSMUSG00000061578.924|Ksr2 (ssRNA)
RNA: GGGAGUUCUACAGUCCGACGAUCGCUUCGAUAUCCGCAUGCUACAUGAGCCCAGAUAGUCAAAGACUUCAGCACAAGGGUGUUUAGAGUAGGCAGUGUGGAAGUAUCAAUAAGGUUAUUGAGAUGAGGAUUUAGAAAGAUCCAUGUAUAAAAGGUCUAGAAGGAUGAAGAUCUAAAACAAGAAGACUGCAUGUUAACGCUCCUGCCACUGUUGCCCCUUCCUUUACCCUUGGCAGACAUUGCUAAUCAAUCUCAGCACAGUUUCCAACCACAGUCAUAGAACAUUUGCCACAAAGGCCCUGGACUCUUGCGGUCGCACUAGUGUGGAAUUCUCGGGUGUCAAGG

In all, about 9,900 sequences were measured (“r (bound/input frequency ratio)”: median about 0.7, highest 2% from about 6.5 on). Only a selection was taken, and the highest values are over-represented in it overall.

In this assay the target is TDP-43 (Homo sapiens, UniProt Q13148 1-414). The experiment in a line: RNA Bind-n-Seq with designed 260-mer pool; 25 mM Tris-HCl, 150 mM KCl, 3 mM MgCl2, BSA (printed 500 mg/mL), 20 units/mL SUPERase IN; pH not stated; 500 nM RNA pool, 1 h, 4 C; TDP-43 5, 50, 500 nM; high values mean tight binding. The note with it: protein: recombinant; tags: SBP (GST cleaved off with PreScission; pGEX-GST-SBP). The gist of the method: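 In 25 mM Tris-HCl, 150 mM KCl, 3 mM MgCl2, BSA and SUPERase IN, 500 nM of an in vitro-transcribed 260-nt 3′ UTR oligo pool was incubated for 1 h at 4 °C with SBP-tagged TDP-43 (5, 50 or 500 nM) captured on streptavidin beads. RNA remaining after washes was biotin-eluted, reverse transcribed, PCR-amplified and sequenced. Binding, R, is the bound-sample abundance of each oligo, normalized to mapped reads, divided by its abundance in input. Each duplicate used a separate, independent protein batch.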
TDP-43, sequence (Q13148 whole entry): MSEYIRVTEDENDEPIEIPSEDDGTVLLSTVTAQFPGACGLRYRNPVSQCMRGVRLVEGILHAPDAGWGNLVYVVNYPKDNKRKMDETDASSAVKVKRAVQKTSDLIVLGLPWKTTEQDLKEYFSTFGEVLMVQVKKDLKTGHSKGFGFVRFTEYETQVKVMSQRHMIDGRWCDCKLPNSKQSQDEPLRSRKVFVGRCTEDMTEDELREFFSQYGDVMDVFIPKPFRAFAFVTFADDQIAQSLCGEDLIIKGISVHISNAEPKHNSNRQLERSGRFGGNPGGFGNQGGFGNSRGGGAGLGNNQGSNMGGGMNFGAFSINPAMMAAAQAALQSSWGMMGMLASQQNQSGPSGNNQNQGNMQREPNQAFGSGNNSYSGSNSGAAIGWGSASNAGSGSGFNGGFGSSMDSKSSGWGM
As to B1, the binding signal is 0.996 R (bound/input frequency ratio).

For B2, the binding signal was 0.305 R (bound/input frequency ratio).

Take B3: the binding signal is 0.308 R (bound/input frequency ratio).

As for B4, the binding signal was 1.85 R (bound/input frequency ratio).

Take B5: the binding signal was 1.33 R (bound/input frequency ratio).

In the case of B6, the binding signal is 1.01 R (bound/input frequency ratio).

For the molecule B7, the binding signal was 0.874 R (bound/input frequency ratio).

As to B8, the binding signal was 0.919 R (bound/input frequency ratio).

Consider B9, for which the binding signal was 0.201 R (bound/input frequency ratio).

As for B10, the binding signal was 1.2 R (bound/input frequency ratio).

As for B11, the binding signal is 0.077 R (bound/input frequency ratio).

B12: the binding signal was 0.444 R (bound/input frequency ratio).

Take B13: the binding signal is 1.12 R (bound/input frequency ratio).
